Data taken from PubChem BioAssay (NCI).
About 83,000 compounds went through this panel and 20% of them were active in at least one assay; those are over-represented in the sample as a whole.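 Activity criterion: percent growth below 10, measured after cells in 96-well plates were exposed to a single compound concentration for 48 hours.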 Active and inactive are the calls of the source.

Test system: SF-539 CNS
Test: NCI-60 one-dose screen, 48 h (100 = growth as untreated, 0 = no growth, -100 = all killed)
Settings: 10 µM unless noted

SMILES	growth
O=C(NNC(=O)c1ccc(-n2cc(-c3ccccc3)nn2)cc1)Nc1ccccc1	96% (inactive)
COc1ccc(-c2csc(N(C(=O)N3CCN(c4cc5c(cc4F)c(=O)c(C(=O)O)cn5C4CC4)CC3)c3ccccc3)n2)cc1	9.1% (active)
O=Nc1c(-c2c(O)[nH]c3ncccc23)[nH]c2ccccc12	50.3% (inactive)
CCN1CC(=O)N(/N=C2\C(=O)Nc3ccccc32)C1=S	94.1% (inactive)
O=C1CC(N2C(=O)/C(=C/C(Cl)=C\c3ccc([N+](=O)[O-])cc3)SC2=S)C(=O)N1c1ccc(Cl)cc1 (centres undefined)	15.9% (inactive)
CN(C)C1CCN(Cc2ccc(NC(=O)c3cncc(C#Cc4cnc(N)c5ncccc45)c3)cc2C(F)(F)F)CC1	59.6% (inactive)
Cn1cc(-c2nonc2-c2c[nH]c3ccc(Br)cc23)c2cc(Br)ccc21	46% (inactive)
C[C@@H]1CCC[C@H]1CC(N)C(=O)O (some centres undefined)	105% (inactive)
S=C(Nc1ccc(-c2nc(N3CCOCC3)c3cccn3n2)cc1)Nc1cccnc1	10% (inactive)
O=C(CN1C(=O)CCC1=O)Nc1ncc(Cc2ccc(F)cc2)s1	98.7% (inactive)
CN1CCN(C(=O)OCc2ccc3c(Cl)cc(Cl)c(O)c3n2)CC1	66.2% (inactive)
O=C(O)[C@@H]1c2ccccc2-c2ccccc2[C@H]1C(=O)O	98.4% (inactive)
Clc1ccc(Sc2cnc(-c3ccccc3)o2)cc1	96% (inactive)
C=C(C)[C@@H]1CC[C@]2(C(=O)NCC#CCN3CCN(C)CC3)CC[C@]3(C)[C@H](CC[C@@H]4[C@@](C)(CCC#N)[C@H](C(=C)C)CC[C@]43C)[C@@H]12	66% (inactive)
